This is part of a sample that, as a whole, favours compounds with a hit. Of some 83,000 tested, about 20% had one in any assay.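 Values shown are percent growth following 48 h exposure of cells in 96-well plates to a single concentration of compound; below 10 was considered active.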 Unmarked numbers belong to inactive results. Activity calls are given as the source filed them.
tested on: HL-60(TB) leukemia; test: NCI-60 one-dose screen, 48 h (100 = growth as untreated, 0 = no growth, -100 = all killed); details: 10 µM unless noted

| SMILES | growth |
| --- | --- |
| O=C(CSc1nccc(Nc2ccc(S(=O)(=O)Nc3nccs3)cc2)n1)c1ccc(C(F)(F)F)cc1 | 103% |
| Nc1ccc2ccc(N)cc2c1 | 97.4% |
| CCOc1ccc(/C=C/C=N/NC(N)=S)cc1 | 42% |
| CC1(C)N=C(N)N=C(N)N1c1cc(Cl)ccc1Cl | 53.7% |
| COc1cc2c(cc1OC)C1CCN3C(=O)CCC3N1CC2 (stereo not given) | 126% |
| CCN(c1cc(-c2ccc(CN3CCC(/C=C/S(=O)(=O)c4ccccc4)CC3)cc2)cc(C(=O)NCc2c(C)cc(C)[nH]c2=O)c1C)C1CCOCC1 | 23.4% |
| O=C(Nc1ccc2ncnc(Nc3ccc(Oc4cccc(F)c4)c(Cl)c3)c2c1)c1ccc(CNCCO)cc1 | 22.3% |
| Oc1ccc(Cl)cc1Cc1cc(Cl)cc(Cl)c1O | -11.1% (active) |
| O=P(O)(O)OCC1OC(n2cnc3c(NCc4ccccc4)ncnc32)C(O)C1O (stereo not given) | 26.8% |
| Cc1cc(-c2ccccc2)cc(SC#N)[n+]1[O-] | 7.14% (active) |
| C=C1CC[C@@]2(C#N)[C@H]3[C@H](CC[C@@H]2C)[C@@H](C)C[C@@H](CC(C)(C)C#N)[C@H]13 | 21.8% |
| CC(C)(C)c1nn(-c2ccccc2)c2c1C(=O)CSC(c1ccc3c(c1)OCO3)N2 (stereo not given) | 89.5% |
| COC(=O)CC1=C(C)/C(=C/c2[nH]c(-c3ccc[nH]3)cc2OC)N=C1C | -29.2% (active) |
| COc1ccc(CN2c3ccccc3Sc3ccccc32)c(C(F)(F)F)c1 | 23.7% |
| C=CCOc1ccc2c(c1)CC[C@@H]1[C@@H]2CC[C@@]2(C)[C@H]1CC[C@]2(C)O | 74.6% |
| N=C(N)c1ccc(-c2ccc(-c3ccc(-c4cccs4)s3)s2)cc1F | 99.7% |
| C=C(C)[C@@H]1CC[C@]2(C)[C@H](CC=C3[C@@H]4CC(C)(C)CC[C@]4(C(=O)OC)CC[C@]32C)[C@@]1(C)CC/C(N)=N/O | 2.39% (active) |
| Nc1ccc(S(=O)(=O)Nc2cc(I)cc(I)c2)cc1 | -75% (active) |
| COc1ccc(-c2nc3sccn3c2-c2ccnc(NCCCNS(=O)(=O)c3ccc(C)cc3)n2)cc1 | 0.661% (active) |
| N#C/C(=C1\SC(=O)CN1c1ccccc1)c1nc2ccccc2s1 | 92.8% |

| SMILES | growth |
| --- | --- |
| Oc1cc(O)c2c(=S)cc(-c3ccc(Cl)cc3)oc2c1 | 37.6% |
| COc1ccc(C(=O)c2cc(OC)c(OC)c(OC)c2)cc1/C=C/C(=O)c1ccc(F)cc1 | 93.2% |
| COc1ncc(-c2ccc3nc(N)n(-c4ccccc4C(F)(F)F)c(=O)c3c2)cc1S(=O)(=O)Nc1ccc(F)cc1F | 19.9% |
| CC(C)C[C@@H](NC(=O)[C@@H](Cc1ccccc1)NC(=O)c1cnccn1)B1Oc2ccc(C[C@H](NC(=O)[C@H](Cc3ccc4c(c3)OB([C@@H](CC(C)C)NC(=O)[C@@H](Cc3ccccc3)NC(=O)c3cnccn3)O4)NC(=O)[C@@H](N)CC3CCC4OB([C@@H](CC(C)C)NC(=O)[C@@H](CC5CCCCC5)NC(=O)C5CNCCN5)OC4C3)C(=O)NCCCC[C@@H]3NC(=O)[C@@H](Cc4ccccc4)NC(=O)[C@H](CC(=O)O)NC(=O)CNC(=O)[C@H](CCCNC(=N)N)NC3=O)cc2O1 (stereo not given in full) | -2.54% (active) |
| O=C(/C=C/c1cn(-c2ccccc2)nc1-c1ccc(Cl)cc1)c1ccc(F)cc1 | 56.6% |
| O=Nc1ccc(O)c2ccccc12 | -3.12% (active) |
| COc1ccc(/C=c2\c(=O)n(-c3ccccc3)c3nn4c(n23)=NNC42CCCCC2)cc1 | 110% |
| COc1cccc(-c2nc3occn3c2-c2ccnc(NCCNS(=O)(=O)c3ccc(C(F)(F)F)cc3)n2)c1 | 116% |
| O=[N+]([O-])c1ccc(N/N=C\c2cc(Cl)ccc2O)nc1 | -2.47% (active) |
| Cc1ccc(NCCN(C)CC(C)O)c2c(=O)c3ccccc3sc12 (stereo not given) | 31.3% |
| O=C(N/N=C/c1ccc([N+](=O)[O-])cc1)c1ccccc1Nc1cccc(C(F)(F)F)c1 | 108% |
| CSc1cnc2ccccc2n1 | 90.3% |
| COc1ccc(Nc2ncc(Br)c(NCCCNC(=O)C3CCCC3)n2)cc1 | 17% |
| CC1(C)CC(=O)C2=C(C1)N(c1ccc(F)cc1F)C(N)=C(C#N)C2c1cc(Br)ccc1F (stereo not given) | 99.4% |
| O=C1c2cccnc2C(=O)c2nc3cc(N4CCN(C5CC5)CC4)ccc3nc21 | -43.1% (active) |
| CC1(C)CC[C@]2(C(=O)Nc3ccccn3)CC[C@]3(C)C(=CC[C@@H]4[C@@]5(C)C/C(=C/c6cccnc6)C(=O)C(C)(C)[C@@H]5CC[C@]43C)[C@H]2C1 | 1.84% (active) |
| Cn1c2ccccc2c2c3[nH]c(=O)[nH]c(=O)c3c3c4ccccc4n(C)c3c21 | 48.9% |
| CC(C)(C)c1[nH]nc2c1C(c1cc3ccccc3[nH]c1=O)Nc1cc(C(=O)OCc3ccccc3)ccc1N2 (stereo not given) | 54.5% |
| COc1ccc(/C(C)=C(\c2ccc(OCCN3CCCCCC3)cc2)c2ccc(OC(=O)C3CCCCC3)cc2)cc1 | -41.1% (active) |
| Nc1ncnc2c1c(-c1ccc(Oc3ccccc3)cc1)nn2C[C@H]1SSC[C@H]1O | -31.9% (active) |

Reference: PubChem BioAssay (NCI)
